Data published in PubChem BioAssay AID1159580 (chemical genetic matrix, 2015).
The whole screen tested about 5,500 compounds, of which about 2,000 (36%) were called active. Another 18% or so got no clear call; they are omitted. Rule as the data show it: active = normalized growth mostly below about 0.91 (no sharp cut-off); inconclusive = no clear call, values can overlap the other calls; inactive = mostly above about 0.92. This is one part of the list.

Assay: chemical genetic growth profiling, strain panel (AID 1159580);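 also: tested at 20 µM; growth read once vehicle control cultures reached saturation at 30 °C; 1 = growth at the plate median or of vehicle wells; lower values mean less growth of the strain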
Details: S. cerevisiae deletion strains, growth OD

Measured: normalized growth

COc1cc(C(=O)OCCCN2CCCN(CCCOC(=O)c3cc(OC)c(OC)c(OC)c3)CC2)cc(OC)c1OC
inactive: locus YAL040C, strain CLN3, stronger effect = lower value 0.967 | locus YCL061C, strain MRC1 (second series), stronger effect = lower value 1.01 | locus YDR150W, strain NUM1, stronger effect = lower value 0.998 | locus YDR363W, strain ESC2, stronger effect = lower value 1.03 | locus YER002W, strain NOP16, stronger effect = lower value 1.03 | locus YMR307W, strain GAS1, stronger effect = lower value 1.01 | locus YNL175C, strain NOP13, stronger effect = lower value 1.01 | locus YNL197C, strain WHI3, stronger effect = lower value 1 | locus YNL224C, strain SQS1, stronger effect = lower value 1.01 | locus YOR083W, strain WHI5 (second series), stronger effect = lower value 0.972 | locus YPL055C, strain LGE1, stronger effect = lower value 1.02
